According to PubChem BioAssay AID1159580 (chemical genetic matrix, 2015):
Values joined by “and” are separate entries in the source; they are usually repeats but may differ in a detail not shown here. Equal values may be shown once. Among all 5,500 compounds or so, about 2,000 (36%) were called active. Not shown: some 18% with an inconclusive outcome. Cut-off read from the data, not from the text of the source: active = normalized growth mostly below about 0.91 (no sharp cut-off); inconclusive = no clear call, values can overlap the other calls; inactive = mostly above about 0.92. This is one part of the list.

Assay: chemical genetic growth profiling, strain panel (AID 1159580);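 note: tested at 20 µM; growth read once vehicle control cultures reached saturation at 30 °C; 1 = growth at the plate median or of vehicle wells; lower values mean less growth of the strain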
Details: S. cerevisiae deletion strains, growth OD

Measured: normalized growth

O=C(O)CCCOc1ccc(Cl)cc1Cl
active: locus YBR171W, strain sec66, stronger effect = lower value 0.888 | locus YDR137W, strain rgp1, stronger effect = lower value 0.817 | locus YHR079C, strain IRE1, stronger effect = lower value 0.757 | locus YJL129C, strain trk1, stronger effect = lower value 0.847 | locus YJR066W, strain TOR1, stronger effect = lower value 0.779
0.999 (inactive) and 0.829 (active): locus YHR030C, strain SLT2, stronger effect = lower value
1.01 (inactive) and 0.838 (active): locus YJL095W, strain BCK1, stronger effect = lower value
inactive: locus YAL013W, strain DEP1, stronger effect = lower value 0.993 | locus YAL021C, strain ccr4, stronger effect = lower value 0.941 | locus YAL026C, strain drs2, stronger effect = lower value 0.931 | locus YAL030W, strain snc1, stronger effect = lower value 0.944 | locus YBL061C, strain skt5, stronger effect = lower value 0.948 | locus YBR009C, strain hhf1, stronger effect = lower value 0.951 | locus YBR021W, strain FUR4, stronger effect = lower value 0.97 | locus YBR023C, strain chs3, stronger effect = lower value 0.954 | locus YBR229C, strain ROT2, stronger effect = lower value 1.01 | locus YBR231C, strain swc5, stronger effect = lower value 0.962 | locus YBR279W, strain paf1, stronger effect = lower value 0.962 | locus YCL011C, strain gbp2, stronger effect = lower value 0.957 | locus YCL016C, strain dcc1, stronger effect = lower value 0.958 | locus YCL029C, strain bik1, stronger effect = lower value 1 | locus YCL061C, strain MRC1, stronger effect = lower value 0.938 | locus YCL069W, strain vba3, stronger effect = lower value 0.944 | locus YCR088W, strain abp1, stronger effect = lower value 0.929 | locus YDL005C, strain med2, stronger effect = lower value 0.946 | locus YDL035C, strain GPR1, stronger effect = lower value 1.01 | locus YDL040C, strain nat1, stronger effect = lower value 0.961 | locus YDL074C, strain BRE1, stronger effect = lower value 1 | locus YDL101C, strain DUN1, stronger effect = lower value 1.01 | locus YDL134C, strain PPH21, stronger effect = lower value 0.999 | locus YDL185W, strain tfp1, stronger effect = lower value 0.986 | locus YDL192W, strain arf1, stronger effect = lower value 1.02 | locus YDR001C, strain nth1, stronger effect = lower value 0.942 | locus YDR069C, strain doa4, stronger effect = lower value 0.955 | locus YDR101C, strain arx1, stronger effect = lower value 1.01 | locus YDR150W, strain NUM1, stronger effect = lower value 0.994 | locus YDR159W, strain sac3, stronger effect = lower value 0.902 | locus YDR162C, strain NBP2, stronger effect = lower value 0.99 | locus YDR195W, strain ref2 0.955 | locus YDR297W, strain sur2, stronger effect = lower value 0.962 | locus YDR318W, strain mcm21, stronger effect = lower value 1.01 | locus YDR334W, strain swr1, stronger effect = lower value 0.945 | locus YDR335W, strain msn5, stronger effect = lower value 0.943 | locus YDR388W, stronger effect = lower value 1.01 | locus YDR392W, strain spt3, stronger effect = lower value 0.893 | locus YDR502C, strain sam2, stronger effect = lower value 1.01 | locus YEL003W, strain gim4, stronger effect = lower value 0.963 | locus YEL037C, strain rad23, stronger effect = lower value 0.954 | locus YEL061C, strain CIN8 (second series), stronger effect = lower value 0.929 | locus YEL061C, strain CIN8, stronger effect = lower value 0.998 | locus YER015W, strain faa2, stronger effect = lower value 0.969 | locus YER016W, strain bim1, stronger effect = lower value 0.962 | locus YER110C, stronger effect = lower value 1.01 | locus YER111C, strain swi4, stronger effect = lower value 0.944 | locus YER155C, strain BEM2 (second series), stronger effect = lower value 0.887 | locus YER155C, strain BEM2, stronger effect = lower value 0.98 | locus YER167W, strain BCK2, stronger effect = lower value 0.991 | locus YFR010W, strain ubp6, stronger effect = lower value 0.951 | locus YGL078C, strain dbp3, stronger effect = lower value 1.01 | locus YGL086W, strain mad1, stronger effect = lower value 0.99 | locus YGL167C, strain pmr1, stronger effect = lower value 0.929 | locus YGL173C, strain kem1, stronger effect = lower value 0.952 | locus YGL227W, strain vid30, stronger effect = lower value 0.93 | locus YGL240W, strain doc1, stronger effect = lower value 0.912 | locus YGL248W, strain PDE1, stronger effect = lower value 1.01 | locus YGL253W, strain hxk2, stronger effect = lower value 0.939 | locus YGR078C, strain PAC10, stronger effect = lower value 1.01 | locus YGR135W, strain pre9, stronger effect = lower value 1.01 | locus YGR229C, strain SMI1, stronger effect = lower value 1.03 | locus YGR252W, strain gcn5, stronger effect = lower value 0.982 | locus YHR013C, strain ard1, stronger effect = lower value 0.93 | locus YHR027C, strain rpn1, stronger effect = lower value 0.938 | locus YHR079C, strain IRE1 (second series), stronger effect = lower value 1.01 | locus YHR094C, strain hxt1, stronger effect = lower value 1.01 | locus YHR129C, strain ARP1, stronger effect = lower value 0.993 | locus YHR142W, strain chs7, stronger effect = lower value 0.939 | locus YHR200W, strain rpn10, stronger effect = lower value 1 | locus YIL066C, strain RNR3, stronger effect = lower value 1.01 | locus YIL073C, strain SPO22, stronger effect = lower value 1.1 | locus YIL125W, strain kgd1, stronger effect = lower value 0.991 | locus YIR030C, strain dcg1, stronger effect = lower value 1.01 | locus YJL092W, strain hpr5, stronger effect = lower value 0.94 | locus YJL095W, strain BCK1 (second series), stronger effect = lower value 0.95 | locus YJL115W, strain asf1, stronger effect = lower value 0.922 | locus YJL134W, strain LCB3, stronger effect = lower value 0.998 | locus YJL154C, strain vps35, stronger effect = lower value 0.948 | locus YJL164C, strain tpk1, stronger effect = lower value 0.961 | locus YJL166W, strain qcr8, stronger effect = lower value 0.942 | locus YJL168C, strain set2, stronger effect = lower value 1.01 | locus YJL187C, strain SWE1 (second series), stronger effect = lower value 0.999 | locus YJL187C, strain SWE1, stronger effect = lower value 0.947 | locus YJR043C, strain POL32, stronger effect = lower value 0.997
